Here are results for 40 compounds from PubChem BioAssay (NCATS).

The structures appear in SMILES notation. Results filed as inconclusive are left out. Values without a mark were called inactive. Activity calls are given as the source filed them. The call rests on the fitted dose curve; in most records, active means well fitted inhibition curve with a large enough effect; inconclusive means small, poorly fitted or top-dose-only effect; inactive means no such curve, though single readings can be large or run the other way.
Potency means the concentration at half of the fitted maximal effect.

The nature of the experiment: qHTS Screen of the MIPE 4.0 Collection Against Ewings Sarcoma (RDES) (AID 1259252). Further: nearly all actives have a fitted effect of over 35% in size.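 On viability (percent of control): 100% = DMSO-treated cells and 0% = medium-only wells without cells.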 The following applies: RD-ES Ewing sarcoma viability, CellTiter-Glo, 48 h; series mostly up to 45.8 µM; viability (percent of control): at the top concentration. An excerpt: There is a large unmet medical need for treatments for Ewing sarcoma, a pediatric sarcoma. We sought to identify compounds that inhibited Ewing sarcoma cells in vitro with the goal to then test promising drugs in two drug combinations in vitro to look for synergistic drug combinations. Promising combinations would then proceed to additional validation, including in vivo testing.
Using the NCATS developed oncology compound library called the Mechanism of Interrogation Plate (MIPE), four Ewing sarcoma cell lines were evaluated (TC32, TC71, RDES, EW8). Compounds, in a 12-point titration series, were incubated with cells for 48 hours and the read out was cell viability (CellTiter-Glo from Promega). These initial experiments were used to select appropriate concentrations of each single agent for subsequent two-drug matrix combinations such that the concentrations in the matrices would span both activity and non-activity.
Cells, in the log phase of growth, were seeded in 5 uL of RPMI plus 5% FBS, […] L-glutamine, 100 U/ml penicillin and 100 ug/ml streptomycin into 1536-well solid-bottom white tissue culture treated Greiner Bio One Plates (789173-F) using a MultiDrop Combi (Thermofisher Scientific) dispenser and a small sterile cassette. One column was media alone to be used as a :"no cells" control. The plates were then covered with sterilized stainless steel gasketed lids from Kalypsys. After allowing cells to attach for 4 hours, 23 nL of test compound or control (negative control DMSO and positive control 9.2 uM Bortezomib-final) were added from a 1536-well polypropylene compound source plate to each well using a 1536 head pin tool from Kalypsys. Cells were then incubated for 48 hours at 37C, 95% relative humidity and 5% CO2. After 48 hours, plates were removed from the incubator and 3 uL of CellTiter-Glo (Promega) was added using an Aurora Flying Reagent Dispenser Bioraptor. Plates were incubated at room temperature for 10 minutes prior to reading the luminescence on the Viewlux (PerkinElmer). The relative luciferase units are used to calculate the percent activity using the activity of DMSO in the cells and no cells columns for normalization of no inhibition and full inhibition respectively.
(In general: Quantitative high-throughput screening tests each substance at several concentrations.)
As for `OC[C@H]1O[C@@H](Oc2ccc(O)cc2)[C@H](O)[C@@H](O)[C@H]1O`, the “viability (percent of control)” value was 89%.

Take `CCCCC(F)(F)[C@@]1(O)CC[C@H]2[C@H](CC(=O)[C@@H]2CCCCCCC(=O)O)O1`: the Potency is 2.64 µM (active).

With `CC[C@H](C)n1cc(C)c2c(C(=O)NCc3c(C)cc(C)[nH]c3=O)cc(-c3ccc(N4CCNCC4)nc3)cc21`, the Potency is 23.5 µM (active).

`CN1CCN2c3ncccc3Cc3ccccc3C2C1` (stereo not given): the “viability (percent of control)” value was 124%.

For `Nc1nc(Cl)nc2c1ncn2[C@@H]1O[C@H](CO)[C@@H](O)[C@H]1F`, the “viability (percent of control)” value was 8.53%.

Take `Cc1nc(NC(=O)N2CCC[C@@H]2C(N)=O)sc1-c1csc(C(C)(C)C)n1`: the Potency is 5.26 µM (active).

For the compound `Cc1ccc2c(c1)c1c(n2CCc2ccc(C)nc2)CCN(C)C1`, the “viability (percent of control)” value is 99.8%.

Consider `Cc1cc(OCCCS(C)(=O)=O)cc(C)c1-c1cccc(COc2ccc3c(c2)OC[C@H]3CC(=O)O)c1`, for which the “viability (percent of control)” value was 103%.

On to `C[C@H]1[C@H](O)O[C@@H]2O[C@@]3(C)CC[C@@H]4[C@H](C)CC[C@@H]1[C@@]24OO3`, for which the Potency is 3.32 µM (active).

With `Cc1cn([C@@H]2C[C@@H](O)[C@H](CO)O2)c(=O)[nH]c1=O`, the “viability (percent of control)” value was 118%.

In the case of `O=C(O)c1ccc(O)c2ncc(N3CCOCC3)cc12`, the Potency was 26.4 µM (active).

Consider `O=c1[nH]nc(OCCCc2ccc(Cl)cc2)c(NCc2cccnc2)c1Br`, for which the Potency is 18.7 µM (active).

On to `CN1C(=O)C[C@H](C(=O)N[C@@H](Cc2cnc[nH]2)C(=O)N2CCC[C@@H]2C(N)=O)NC1=O`, for which the Potency is 20.9 µM (active).

Turning to `O=C1NC(=O)C(c2cnc3ccccn23)=C1c1cn2c3c(cccc13)CN(C(=O)N1CCOCC1)CC2`, the Potency is 5.26 µM (active).

With `Cc1ccc(NC(=O)c2cccc(N(C)C)c2)cc1NC(=O)c1ccc(O)cc1`, the Potency was 0.118 µM (active).

In the case of `CCc1cc(-c2n[nH]c(C)c2-c2ccc3c(c2)OCCO3)c(O)cc1O`, the Potency is 9.35 µM (active).

On to `CC(=O)OCC(=O)[C@@]12OC(C)(C)O[C@H]1C[C@H]1[C@@H]3C[C@H](F)C4=CC(=O)C=C[C@]4(C)[C@@]3(F)[C@@H](O)C[C@@]12C`, for which the “viability (percent of control)” value is 126%.

`CNC1[C@H](O)C(O[C@@H]2C(O)C(O[C@H]3O[C@H]([C@@H](C)NC)CC[C@H]3N)[C@@H](N)C[C@H]2N)OC[C@]1(C)O` (stereo not given in full): the “viability (percent of control)” value was 109%.

With `COc1cc2c(cc1OC)CC(=O)N(CCCN(C)C[C@H]1Cc3cc(OC)c(OC)cc31)CC2`, the Potency was 16.6 µM (active).

As to `COc1cc2nc(-c3cc(F)ccc3O)nc(N[C@@H]3CNC[C@@H]3C(C)(C)O)c2cc1OC`, the Potency is 23.5 µM (active).

Turning to `COc1cccc(OC)c1-c1cc(C(=O)NC2(C(=O)O)C3CC4CC(C3)CC2C4)nn1-c1ccnc2cc(Cl)ccc12` (stereo not given), the “viability (percent of control)” value is 126%.

On to `C[C@@H]1CC=CC=CC=CC=C[C@@H](O[C@@H]2O[C@H](C)[C@@H](O)[C@H](N)[C@H]2O)C[C@@H]2O[C@](O)(C[C@@H](O)C[C@@H]3O[C@@H]3C=CC(=O)O1)C[C@H](O)[C@@H]2C(=O)O`, for which the Potency is 7.43 µM (active).

As to `COc1cc(C=CC(=O)O)ccc1O`, the “viability (percent of control)” value is 115%.

With `CC(C)Oc1cc(Nc2nc(N[C@@H](C)c3ccc(F)cn3)ncc2Cl)[nH]n1`, the Potency was 16.6 µM (active).

As for `Cc1ccc(C(=O)N(CCCN)[C@@H](c2nc3cc(Cl)ccc3c(=O)n2Cc2ccccc2)C(C)C)cc1`, the Potency was 0.0017 µM (active).

For the compound `CCC(=C(CC)c1ccc(O)cc1)c1ccc(O)cc1`, the Potency was 23.5 µM (active).

For `Cc1cc2c(cc1C1(c3ccc(C(=O)O)cn3)CC1)C(C)(C)CCC2(C)C`, the “viability (percent of control)” value was 122%.

Take `CC(C)c1onc(-c2c(Cl)cccc2Cl)c1COc1ccc(C=Cc2cccc(C(=O)O)c2)c(Cl)c1`: the “viability (percent of control)” value was 114%.

`CN1CC(=O)NC1=NC(=O)Nc1cccc(Cl)c1`: the “viability (percent of control)” value is 112%.

On to `CCCCCCCCCCCCCC(=O)N[C@H](CO)[C@H](O)c1ccc([N+](=O)[O-])cc1`, for which the “viability (percent of control)” value is 110%.

In the case of `Oc1ccc(C=Cc2cc(O)cc(O)c2)cc1`, the Potency is 18.7 µM (active).

With `O=C(CC12CC3CC(CC(C3)C1)C2)Nc1cccc2nc(NCCNCCO)ccc12`, the Potency was 14.8 µM (active).

Take `CO[C@H]1/C=C\O[C@@]2(C)Oc3c(C)c(O)c4c(O)c(c5c(nc6cc(C)ccn65)c4c3C2=O)NC(=O)C(C)=CC=C[C@H](C)[C@H](O)[C@@H](C)[C@@H](O)[C@@H](C)[C@H](OC(C)=O)[C@H]1C`: the “viability (percent of control)” value was 121%.

Regarding `COc1ccc(-c2ccc3ncc4c(c3c2)n(-c2ccc(N3CCNCC3)c(C(F)(F)F)c2)c(=O)n4C)cn1`, the Potency is 0.0469 µM (active).

Consider `CC1=C(C(=O)Nc2cc3cn[nH]c3cc2F)C(c2ccc(C(F)(F)F)cc2)CC(=O)N1` (stereo not given), for which the Potency was 1.48 µM (active).

For the compound `COc1ccc2ccc(=O)oc2c1CC=C(C)C`, the Potency was 23.5 µM (active).

Take `COc1cc2ncn(-c3cc(OCc4ccccc4S(C)(=O)=O)c(C#N)s3)c2cc1OC`: the Potency is 16.6 µM (active).

For `CNc1nc(Nc2ccc(C(=O)N3CCOCC3)cc2OC)ncc1Cl`, the “viability (percent of control)” value is 126%.

`OC[C@H]1O[C@@H](O[C@H]2[C@@H](O)[C@@](O)(CO)O[C@@H]2CO)[C@H](O)[C@@H](O)[C@@H]1O`: the “viability (percent of control)” value was 114%.

In the case of `N#Cc1c(N(CC(=O)O)CC(=O)O)sc(C(=O)O)c1CC(=O)O`, the “viability (percent of control)” value is 116%.
